KDM5B inh = inhibitors of human KDM5B histone demethylase. Q9UGL1. KDM5B demethylase, FDH-coupled NADH fluorescence (FDH is formaldehyde dehydrogenase). Potency, µM (highest dose often 57.7 µM), usual class: inhibitors. actives 2.6% (n = 220,000). AID 1347165; active means well fitted inhibition curve with a large enough effect; further: 0% is about no effect; nearly all actives have a fitted effect of over 70% in size
Target sequence (Q9UGL1 whole entry, looked up): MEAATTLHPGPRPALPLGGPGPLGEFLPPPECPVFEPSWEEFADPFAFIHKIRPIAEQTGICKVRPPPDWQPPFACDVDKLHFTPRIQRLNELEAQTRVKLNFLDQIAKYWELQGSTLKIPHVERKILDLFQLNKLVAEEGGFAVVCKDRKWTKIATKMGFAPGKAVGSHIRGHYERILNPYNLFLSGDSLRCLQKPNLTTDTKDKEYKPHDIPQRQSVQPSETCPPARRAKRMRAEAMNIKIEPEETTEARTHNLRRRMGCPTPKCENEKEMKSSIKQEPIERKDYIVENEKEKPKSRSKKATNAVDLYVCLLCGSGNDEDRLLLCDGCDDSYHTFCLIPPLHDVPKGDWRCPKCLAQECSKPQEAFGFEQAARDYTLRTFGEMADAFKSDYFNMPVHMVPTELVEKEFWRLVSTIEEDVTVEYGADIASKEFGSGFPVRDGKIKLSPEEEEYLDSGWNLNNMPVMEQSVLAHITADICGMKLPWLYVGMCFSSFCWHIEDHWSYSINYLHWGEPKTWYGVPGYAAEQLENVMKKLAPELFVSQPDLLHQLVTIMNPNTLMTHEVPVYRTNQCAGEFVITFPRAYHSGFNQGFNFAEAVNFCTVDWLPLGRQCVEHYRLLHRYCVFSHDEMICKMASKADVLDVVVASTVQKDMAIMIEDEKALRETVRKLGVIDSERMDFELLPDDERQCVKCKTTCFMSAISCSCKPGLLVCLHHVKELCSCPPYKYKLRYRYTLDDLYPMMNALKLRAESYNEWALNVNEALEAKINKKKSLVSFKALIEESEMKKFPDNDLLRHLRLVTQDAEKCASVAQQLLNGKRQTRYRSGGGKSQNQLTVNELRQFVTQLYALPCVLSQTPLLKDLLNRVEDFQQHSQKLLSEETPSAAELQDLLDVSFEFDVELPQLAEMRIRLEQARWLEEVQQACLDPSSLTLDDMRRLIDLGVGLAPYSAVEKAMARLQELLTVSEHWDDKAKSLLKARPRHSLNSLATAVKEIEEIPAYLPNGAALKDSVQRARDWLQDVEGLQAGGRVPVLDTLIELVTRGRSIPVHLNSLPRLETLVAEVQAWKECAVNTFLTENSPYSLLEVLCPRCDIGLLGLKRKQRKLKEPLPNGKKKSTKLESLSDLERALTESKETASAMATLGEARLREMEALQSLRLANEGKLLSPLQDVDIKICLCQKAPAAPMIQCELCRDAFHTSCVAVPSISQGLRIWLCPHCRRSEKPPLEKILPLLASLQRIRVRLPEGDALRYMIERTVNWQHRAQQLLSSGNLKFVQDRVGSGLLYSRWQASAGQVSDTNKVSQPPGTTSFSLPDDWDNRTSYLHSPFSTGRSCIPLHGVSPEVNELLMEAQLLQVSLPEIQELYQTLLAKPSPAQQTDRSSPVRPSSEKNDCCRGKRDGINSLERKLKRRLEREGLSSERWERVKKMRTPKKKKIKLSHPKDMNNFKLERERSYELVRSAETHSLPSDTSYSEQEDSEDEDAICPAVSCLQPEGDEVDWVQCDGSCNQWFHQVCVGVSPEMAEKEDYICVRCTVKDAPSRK
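Coupled FDH/NAD⁺ fluorescence readout. KDM5BΔAP 200 nM final; compound titration, 10 min RT preincubation; substrate mix 12.5 µM H3K4me3, 25 µM 2-OG, 50 µM Fe(II), 100 µM ascorbate, 0.25 mM NAD⁺, 0.25 U/mL FDH; ΔRFU over 30 min.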
The depositor's hits bear a star. The entries come from a sample that favours hits as a whole. Potency means the concentration at half of the fitted maximal effect.

Results for COC(C(=O)NCc1ccc(C)cc1)(c1ccccc1)c1ccccc1 ?
KDM5B inh: inactive

How did COc1ccc(-c2c(C)oc3cc(OCC(=O)N4CCC(C(N)=O)CC4)ccc3c2=O)cc1 do in these assays?
KDM5B inh: inactive

Results for CCN1CC(C(=O)N2CCCC(c3ccccc3)(c3ccccc3)C2)CC1=O (stereo not given) ?
KDM5B inh: inactive

Results for CCc1cnc(C)nc1N1CCC(Oc2ccccc2OC)(C(=O)O)CC1 ?
KDM5B inh: inactive

What do the screens show for `c1cc(-c2nnc([C@H]3CCN(CC4CCCCC4)C3)o2)ccn1`?
KDM5B inh: inactive

Results for O=C1Cc2c(-c3ccsc3)n[nH]c2CN1CC1CCOCC1 ?
KDM5B inh: inactive

Results for Cc1nc(CN2Cc3nc(-c4ccccc4F)ccc3OCC2=O)cs1 ?
KDM5B inh: inactive

Results for CCn1cc(CN2CCC3(CC2)CN(c2ccncn2)CC3CO)c(C)n1 (stereo not given) ?
KDM5B inh: inactive

What do the screens show for `N#Cc1cccc(Oc2ccc(C(=O)OCC(=O)c3ccccc3)cc2)c1C#N`?
KDM5B inh: inactive

How did C#CCNC(=O)CN(C)Cc1ccc(C(F)(F)F)cc1 do in these assays?
KDM5B inh: inactive

How did CCCCc1[nH]nc2c1C1(C(=O)Nc3ccccc31)C(C#N)=C(N)O2 (stereo not given) do in these assays?
KDM5B inh: inactive

Results for Cc1ccc(NC(=S)NCc2ccc(Cl)cc2)cc1 ?
KDM5B inh: inactive

What do the screens show for `CCOc1ccc(NC(=O)c2cc3n(n2)CC(c2ccc(Cl)cc2)OC3)cc1` (stereo not given)?
KDM5B inh: inactive

Results for COc1ccccc1-c1cnc(NC(=O)C2CCOCC2)c2c1CCO2 ?
KDM5B inh: inactive

Results for Cc1cc(NC(=O)c2ccc3c(c2)OCCN(C2CCC2)C3)ccc1F ?
KDM5B inh: inactive

How did CCOC(=O)CN1CCCC1c1ccc(C(=O)NCCn2ccnc2)s1 (stereo not given) do in these assays?
KDM5B inh: 28µM*

What do the screens show for `C[S+](=O)([O-])c1ccc(-c2nccc3c(=O)cc(-c4ccncc4)oc23)cc1`?
KDM5B inh: 32µM*

What do the screens show for `O=C(O)C[C@@H]1CCN(C(=O)C2CCCCC2)C[C@@H]1CCN1CCC(C(=O)O)CC1`?
KDM5B inh: inactive

How did COc1ccc(C(=O)NCCn2c(C)cnc2-c2ccccc2)cn1 do in these assays?
KDM5B inh: inactive

How did CC1(COc2ccc3[nH]ccc3c2)COc2ccc(C(=O)N3CC(O)C3)cc2N1 (stereo not given) do in these assays?
KDM5B inh: 35µM*

How did NC(=O)C1CN(CC(=O)Nc2ccccc2Sc2ccccc2)c2ccccc2O1 (stereo not given) do in these assays?
KDM5B inh: inactive

What do the screens show for `CN(CC(=O)N1CCC(CCOc2ccc(F)cc2)C1)S(=O)(=O)c1ccc2c(c1)oc(=O)n2C` (stereo not given)?
KDM5B inh: inactive

What do the screens show for `CCCc1noc(-c2cccn3c(CNC(=O)c4ccc(F)cc4)nnc23)n1`?
KDM5B inh: 14µM*

How did COc1ccccc1Cn1cnc2cccnc21 do in these assays?
KDM5B inh: inactive

What do the screens show for `C=CCNC(=O)c1cccc2c(C)nnn12`?
KDM5B inh: 32µM*

Results for O=C(Nc1cccc(C(F)(F)F)c1)N[C@H]1CO[C@H]2[C@@H]1OC[C@@H]2Nc1nccc(-c2ccc(-c3ccccc3)cc2)n1 ?
KDM5B inh: inactive

What do the screens show for `O=C(c1ccco1)N1CCC(F)(c2nc(-c3ccncc3)no2)CC1`?
KDM5B inh: inactive

How did Cc1ccc(C(CNC(=O)c2ccc(NC(=O)OC(C)(C)C)cc2)N2CCOCC2)o1 (stereo not given) do in these assays?
KDM5B inh: inactive

How did Cn1ncc(N2CCOC(CCNc3cnc4ccccc4n3)C2)cc1=O (stereo not given) do in these assays?
KDM5B inh: 32µM*

What do the screens show for `CC(=O)Nc1ccc(CN2CCn3c(nnc3-c3ccncc3)C2)cc1`?
KDM5B inh: inactive

What do the screens show for `CCC(C(=O)Nc1ccc2c(c1)CN(Cc1ccccc1Cl)C(=O)C(C)O2)c1ccccc1` (stereo not given)?
KDM5B inh: inactive

What do the screens show for `COc1cc(OC)cc(C(=O)NCc2n[nH]c(=O)c3ccccc23)c1`?
KDM5B inh: inactive

Results for Cc1cc(CN2CCCC(CCNC(=O)C3(N)CC3)C2)oc1C (stereo not given) ?
KDM5B inh: inactive

What do the screens show for `CC(=O)N1CCC([C@@H]2CN(Cc3ccc(F)cc3Cl)C[C@H]2CO)CC1`?
KDM5B inh: inactive

Results for COCCNC(=O)c1nc2nc(-c3ccccc3)c(Cl)cc2n1C ?
KDM5B inh: 40µM*

What do the screens show for `CCOc1ccc(NC(=O)c2ccc3c(O)c(S(=O)(=O)c4ccc(Cl)cc4)c(=O)[nH]c3c2)cc1`?
KDM5B inh: inactive

Results for CC(C)CCn1c(N2CCN(CCCc3ccccc3)CC2)nc2c1c(=O)[nH]c(=O)n2C ?
KDM5B inh: inactive

What do the screens show for `Cn1c(Cn2cccn2)nnc1C1CCCN(C(=O)c2ccc(=O)[nH]c2)C1` (stereo not given)?
KDM5B inh: inactive

Results for O=C(CSc1nc2ccccc2nc1N1CCCC1)N1CCN(C2CCCCC2)CC1 ?
KDM5B inh: inactive

Results for COCCCn1c(C)cc(C(=O)COc2cccc3c2OC(C)(C)C3)c1C ?
KDM5B inh: inactive

Results for Nc1nc(NCCCc2ccco2)cc(C2CC(O)C2)n1 (stereo not given) ?
KDM5B inh: inactive

How did O=C(NCCCn1ccnc1)c1ccc(Cl)cc1 do in these assays?
KDM5B inh: inactive

Results for O=C(Cc1ccc(Cl)c(Cl)c1)NCc1ccccn1 ?
KDM5B inh: inactive

What do the screens show for `O=C(NCc1ccc2c(c1)OCO2)c1nc(-c2cccnc2)c2ccccn12`?
KDM5B inh: inactive

Results for O=C(Nc1cccc(F)c1)N1C[C@@H]2C[C@H](C1)c1ccc(-c3cccc(C(F)(F)F)c3)c(=O)n1C2 ?
KDM5B inh: 28µM*

How did Cc1ccc2[nH]cc(CCn3ccc4c(cnc5ncnn54)c3=O)c2c1 do in these assays?
KDM5B inh: inactive

Results for O=C(O)CCc1ncc(-c2ccccc2F)o1 ?
KDM5B inh: inactive

How did COCCN1Cc2ccc(NCc3ccccc3)nc2C(C)(C(=O)NC2CCOCC2)C1 (stereo not given) do in these assays?
KDM5B inh: 11µM*

How did C[C@@H]1C(=O)O[C@H]2[C@H]1CC[C@@]1(C)Cc3sc(NS(=O)(=O)c4ccc(F)c(Cl)c4)nc3[C@@H](C)[C@H]21 do in these assays?
KDM5B inh: inactive

How did CC(C)(C)n1nnnc1SCc1csc(Nc2ccccc2)n1 do in these assays?
KDM5B inh: inactive

How did CN1CCC(NC(=O)c2ccc(OC3CCNCC3)nc2)CC1 do in these assays?
KDM5B inh: inactive

What do the screens show for `COC(=O)C1CCN(Cc2cc(=O)oc3cc(C)c(Cl)c(C)c23)CC1`?
KDM5B inh: inactive

How did CC(C)c1nc(N2CCCCCC2)ncc1C(=O)O do in these assays?
KDM5B inh: 28µM*

How did Cn1c([C@H]2CCN(S(=O)(=O)Cc3ccccc3)C2)nc2ccccc21 do in these assays?
KDM5B inh: inactive

Source: PubChem BioAssay
